The source of these data is PubChem BioAssay (Tox21).

A short description of assay [1]: qHTS assay to identify small molecule antagonists of the estrogen receptor alpha (ER-alpha) signaling pathway using the BG1 cell line in the presence of 0.1 nM 17-beta-estradiol - cell viability counter screen (AID 1259241). Further: nearly all actives have a fitted effect of over 40% in size. In a few lines:
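Measures cytotoxicity alongside the ER-alpha antagonist readout: VM7Luc4E2 cells, charcoal-stripped serum, 0.1 nM 17beta-estradiol final, 22 hr compound incubation at 37C, CellTiter-Fluor fluorescence.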
Background: In qHTS, concentration-response curves come from the screen itself.

Assay [2] can be described thus: qHTS assay to identify small molecule antagonists of the androgen receptor (AR) signaling pathway using the MDA cell line in the presence of 0.5 nM R1881 - cell viability counter screen (AID 1259242). Further: nearly all actives have a fitted effect of over 45% in size. The gist of the method: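 Steps: plate MDA-kb2 cells, rest 5 hr at 37C without CO2; pin in compounds in DMSO; add R1881 to 0.5 nM final; incubate 16 hr; add CellTiter-Fluor, 30 min; read fluorescence.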

The target in assay [3] is Estrogen receptor (Homo sapiens) (UniProt P03372). Put plainly: qHTS assay to identify small molecule antagonists of the estrogen receptor alpha (ER-alpha) signaling pathway using the BG1 cell line in the presence of 0.1 nM 17-beta-estradiol (AID 1259244). Further: nearly all actives have a fitted effect of over 50% in size. In a few lines:
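Antagonist mode: compounds in DMSO are pinned onto VM7Luc4E2 reporter cells, 0.1 nM final 17beta-estradiol is added, and after 22 h at 37C luciferase luminescence is measured with ONE-Glo.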

A short description of assay [4]: qHTS assay to identify small molecule phospholipidosis (PLD) inducers (AID 1259344; active means well fitted curve in the direction sought with a large enough effect; an effect the other way counts as inactive or inconclusive). In a few lines:
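Accumulated phospholipid, stained red by LipidTOX during 24 h compound treatment of HepG2 cells at 37 C, is quantified from images as pit number and intensity, normalised per cell using Hoechst-stained nuclei.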

The nature of assay [5]: qHTS assay to identify small molecule HDAC inhibitors (AID 1259364).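 Further: wild-type HCT-116 cells with endogenous class I/II HDAC activity; top concentration of the series differs between compounds; nearly all actives have a fitted effect of over 45% in size.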 In a few lines: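 Cells (HCT-116, wild type) are seeded at 1,500 per well, incubated overnight, treated with compound in DMSO for 2 hr, then developed with HDAC-Glo I/II reagent for 30 min at room temperature.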
A short description of assay [6]: qHTS assay to identify small molecule HDAC inhibitors - cell viability counter screen (AID 1259365). Further: series mostly up to about 92 µM; nearly all actives have a fitted effect of over 50% in size. The gist of the method: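 Following a 2hr exposure of overnight-plated wild-type HCT-116 cells to DMSO-delivered compounds, CellTiter-Glo was added and luminescence recorded after 30min at room temperature.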
A short description of assay [7]: qHTS assay to identify small molecule agonists of the sonic hedgehog signaling (Shh) pathway - cell viability counter screen (AID 1259366). Further: nearly all actives have a fitted effect of over 50% in size. In a few lines:
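After a 4hr attachment at 37C, NIH/3T3 cells bearing an integrated Gli1-driven luciferase reporter were dosed with compounds. Treatment lasted 24hr, with the final hour including CellTiter-Fluor for a fluorescence viability measurement.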

Assay [8] is described as follows: qHTS assay to identify small molecule antagonists of the sonic hedgehog signaling (Shh) pathway - cell viability counter screen (AID 1259367). Further: nearly all actives have a fitted effect of over 55% in size. In a few lines: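 CellTiter-Fluor signal in conditioned medium-stimulated 3T3 Gli1-Luc cells, 23 hr compound exposure, 37C.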
A short description of assay [9]: qHTS assay to identify small molecule agonists of the sonic hedgehog signaling (Shh) pathway (AID 1259368; calls by dose curve;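 further: NIH/3T3-derived 3T3Gli1-Luc cells carrying a stable Gli1-driven firefly luciferase reporter; series mostly up to about 92 µM; nearly all actives have a fitted effect of over 15% in size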). The gist of the method: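 Cells of a mouse NIH/3T3 clone stably expressing luciferase under the Gli1 transcriptional response element are exposed to test chemicals for 24 hr at 37 C. Pathway activation is detected as a rise in luminescence.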
The nature of assay [10]: qHTS assay to identify small molecule antagonists of the sonic hedgehog signaling (Shh) pathway (AID 1259369; calls by dose curve; further: nearly all actives have a fitted effect of over 45% in size). In a few lines:
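Cells are plated and held 4hr at 37 C, compounds (DMSO) are pinned in, conditioned medium is added to stimulate the pathway, and after 24hr luciferase reagent is added for 30min before luminescence is read.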

The target of assay [11] is Estrogen receptor beta (Homo sapiens) (UniProt Q92731). As to the kind of experiment: qHTS assay to identify small molecule agonists of the estrogen receptor beta (ER-beta) signaling pathway (AID 1259377; active means well fitted activation curve with a large enough effect in the signal ratio in the repeat runs, not every such curve was filed as active; the % refers to the signal ratio). The gist of the method:
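In HEK293T cells bearing a UAS-beta-lactamase reporter under ER-beta control, DMSO-delivered compounds were incubated for 16 hr at 37C. Activity was detected as fluorescence 2 hours after LiveBLAzer B/G FRET substrate addition.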

Assay [12] has the same target. Put plainly: qHTS assay to identify small molecule antagonists of the estrogen receptor beta (ER-beta) signaling pathway (AID 1259378; active means well fitted inhibition curve with a large enough effect in the signal ratio in the repeat runs, not every such curve was filed as active; the % refers to the signal ratio). In a few lines:
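Antagonist mode: compounds added to beta-lactamase reporter HEK293T ER-beta-UAS cells stimulated with E2 (1nM final), 16 hr at 37C. LiveBLAzer B/G FRET substrate, 2 hours room temperature, fluorescence read-out.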

The nature of assay [13]: qHTS assay to identify small molecule agonists of the androgen receptor (AR) signaling pathway in the presence of an antagonist - cell viability counter screen (AID 1259379).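 Further: MDA-kb2 human breast cancer cells carrying an MMTV luciferase reporter; series mostly up to about 92 µM; nearly all actives have a fitted effect of over 25% in size.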 In a few lines: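 Cytotoxicity is assessed by CellTiter-Fluor in MDA-kb2 cells carrying an MMTV-driven luciferase reporter. Cells receive 3.0uM nilutamide plus compounds at 15 concentrations and incubate 16 hr at 37C without CO2 before fluorescence reading.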

Assay [14] is described as follows: qHTS assay to identify small molecule agonists of the estrogen receptor beta (ER-beta) signaling pathway - cell viability counter screen (AID 1259380). Further: nearly all actives have a fitted effect of over 30% in size. In a few lines: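 Cytotoxicity is measured in parallel with the reporter screen: after 16 hr compound exposure at 37C and a 2 hr LiveBLAzer step, CellTiter-Glo is added to the same ER-beta-UAS-bla HEK293T wells and luminescence read after 30 min.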

Assay [15] has as its target Estrogen receptor (Homo sapiens) (UniProt P03372). Put plainly: qHTS assay to identify small molecule agonists of the estrogen receptor alpha (ER-alpha) signaling pathway in the presence of an antagonist (AID 1259383; calls by dose curve; further: top concentration of the series differs between compounds; nearly all actives have a fitted effect of over 15% in size). The gist of the method:
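Agonist-mode confirmation in the presence of the ER antagonist ICI-182,780 at 10.0nM final. Breast-derived VM7Luc4E2 reporter cells were exposed to compounds for 22hr, and ERE-driven luciferase was quantified by luminescence.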

Assay [16] deals with Androgen receptor (Homo sapiens) (UniProt P10275). Put plainly: qHTS assay to identify small molecule antagonists of the androgen receptor (AR) signaling pathway using the MDA cell line in the presence of 0.5 nM R1881 (AID 1259243). Further: nearly all actives have a fitted effect of over 50% in size. In a few lines:
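Stably transfected MDA-kb2 cells express luciferase from an MMTV promoter bearing both AR and GR response elements. Compounds plus 0.5 nM R1881 (final) were incubated 16 hr at 37C without CO2, then luminescence measured.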

Assay [17] has the same target. Put plainly: qHTS assay to identify small molecule agonists of the androgen receptor (AR) signaling pathway in the presence of an antagonist (AID 1259381; calls by dose curve; further: nearly all actives have a fitted effect of over 15% in size). The gist of the method:
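Agonist-mode confirmation screen: human MDA-kb2 cells stably expressing luciferase under an MMTV promoter bearing AR and GR response elements, co-treated with 3.0uM nilutamide (final). Luminescence measured after 16hr compound incubation.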

Assay [18] is described as follows: qHTS assay to identify small molecule antagonists of the estrogen receptor beta (ER-beta) signaling pathway - cell viability counter screen (AID 1259382).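 Further: HEK293T cells carrying ER-beta-UAS-bla reporter stimulated with estradiol; series mostly up to about 92 µM; nearly all actives have a fitted effect of over 55% in size.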 The gist of the method:
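Cytotoxicity counter screen multiplexed with the beta-lactamase antagonist assay: GripTite HEK293T ER-beta-bla cells were treated 16 hr with test chemicals in the presence of 1nM 17-beta-estradiol, and viability was measured by CellTiter-Glo.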

The nature of assay [19]: qHTS assay to identify small molecule agonists or antagonists of the thyroid stimulating hormone receptor (TSHR) signaling pathway - wild type cell line counter screen (AID 1259384; calls by dose curve). In a few lines:
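Counter screen in untransfected Hek293: compounds (15-point titration, triplicate) plus phosphodiesterase inhibitor Ro20-1724 added after 18 h plating; 30 min RT. Intracellular cAMP via competitive d2/cryptate immunoassay, 1 h incubation.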

Assay [20] concerns the target Thyrotropin receptor (Homo sapiens) (UniProt P16473). Put plainly: qHTS assay to identify small molecule antagonists of the thyroid stimulating hormone receptor (TSHR) signaling pathway (AID 1259385; calls by dose curve; further: nearly all actives have a fitted effect of over 20% in size; further: potency means the concentration at half of the fitted maximal effect). The gist of the method: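 Antagonist mode: compound-treated TSHR-expressing HEK293 cells were stimulated with 1.5 ng/mL TSH (final) in presence of Ro20-1724 for 30 min at RT. HTRF cAMP detection after 1 h; each compound tested at 15 concentrations, triplicate.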

SMILES strings stand for the structures. A number with no mark means an inactive call. Inconclusive results are not listed. The source made the active and inactive calls. Unless noted, the call rests on the fitted dose curve; in most records, active means well fitted curve in the direction sought with a large enough effect in the repeat runs; inconclusive means weak or mixed curves; inactive means no such curve, though single readings can be large; an effect the other way counts as inactive or inconclusive.
On the % scale 0 is the no-effect control and ±100 the full control effect.

Estrogen receptor beta (Homo sapiens), sequence (Q92731 whole entry, looked up): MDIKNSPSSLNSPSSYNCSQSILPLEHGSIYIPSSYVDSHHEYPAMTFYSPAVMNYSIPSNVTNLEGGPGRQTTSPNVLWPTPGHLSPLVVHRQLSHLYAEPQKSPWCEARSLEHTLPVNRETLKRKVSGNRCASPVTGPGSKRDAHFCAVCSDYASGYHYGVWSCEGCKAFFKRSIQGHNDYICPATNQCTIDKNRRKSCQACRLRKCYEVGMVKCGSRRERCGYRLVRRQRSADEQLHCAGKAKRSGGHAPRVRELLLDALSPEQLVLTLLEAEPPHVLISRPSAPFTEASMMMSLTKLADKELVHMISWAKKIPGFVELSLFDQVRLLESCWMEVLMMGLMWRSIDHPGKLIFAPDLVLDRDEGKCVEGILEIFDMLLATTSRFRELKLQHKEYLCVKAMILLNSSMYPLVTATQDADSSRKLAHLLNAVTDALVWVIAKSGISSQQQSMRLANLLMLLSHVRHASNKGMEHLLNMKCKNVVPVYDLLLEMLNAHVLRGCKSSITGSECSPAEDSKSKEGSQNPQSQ
Thyrotropin receptor (Homo sapiens), sequence (P16473 whole entry, looked up): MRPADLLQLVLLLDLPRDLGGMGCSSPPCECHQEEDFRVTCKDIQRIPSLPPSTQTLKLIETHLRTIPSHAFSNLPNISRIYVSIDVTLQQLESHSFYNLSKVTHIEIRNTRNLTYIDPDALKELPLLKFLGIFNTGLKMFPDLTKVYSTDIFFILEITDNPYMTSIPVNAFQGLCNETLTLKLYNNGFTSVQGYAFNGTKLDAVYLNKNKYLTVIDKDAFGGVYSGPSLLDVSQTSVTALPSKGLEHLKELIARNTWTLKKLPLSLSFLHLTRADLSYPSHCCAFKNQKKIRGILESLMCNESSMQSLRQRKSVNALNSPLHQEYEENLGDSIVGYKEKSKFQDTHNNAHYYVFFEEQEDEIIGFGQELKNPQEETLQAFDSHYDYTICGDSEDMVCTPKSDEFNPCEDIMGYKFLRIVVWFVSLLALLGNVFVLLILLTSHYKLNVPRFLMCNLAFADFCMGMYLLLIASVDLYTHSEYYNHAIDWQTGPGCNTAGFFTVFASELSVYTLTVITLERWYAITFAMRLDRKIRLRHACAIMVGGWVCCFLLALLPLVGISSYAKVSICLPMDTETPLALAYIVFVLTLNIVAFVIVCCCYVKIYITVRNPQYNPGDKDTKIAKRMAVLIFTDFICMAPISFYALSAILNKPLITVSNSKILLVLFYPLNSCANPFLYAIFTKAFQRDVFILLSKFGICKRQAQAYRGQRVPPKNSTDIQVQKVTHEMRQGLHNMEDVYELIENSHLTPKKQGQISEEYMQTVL
Estrogen receptor (Homo sapiens), sequence (P03372 whole entry, looked up): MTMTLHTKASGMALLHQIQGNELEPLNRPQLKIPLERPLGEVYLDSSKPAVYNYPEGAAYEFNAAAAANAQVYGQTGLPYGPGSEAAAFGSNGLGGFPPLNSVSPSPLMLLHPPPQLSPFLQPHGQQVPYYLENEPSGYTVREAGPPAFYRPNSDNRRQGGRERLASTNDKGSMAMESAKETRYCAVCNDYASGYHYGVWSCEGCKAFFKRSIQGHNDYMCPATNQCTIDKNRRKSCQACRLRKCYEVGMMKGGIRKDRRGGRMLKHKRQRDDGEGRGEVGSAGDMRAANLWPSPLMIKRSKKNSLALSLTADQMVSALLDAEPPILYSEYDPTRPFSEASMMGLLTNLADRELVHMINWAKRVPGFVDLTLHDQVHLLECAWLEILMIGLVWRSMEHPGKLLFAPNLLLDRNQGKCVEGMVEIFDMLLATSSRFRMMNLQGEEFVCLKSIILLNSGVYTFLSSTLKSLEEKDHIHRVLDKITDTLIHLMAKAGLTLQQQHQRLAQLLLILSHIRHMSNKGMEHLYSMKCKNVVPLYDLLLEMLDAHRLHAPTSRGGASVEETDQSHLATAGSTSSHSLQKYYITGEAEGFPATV
Androgen receptor (Homo sapiens), sequence (P10275 whole entry, looked up): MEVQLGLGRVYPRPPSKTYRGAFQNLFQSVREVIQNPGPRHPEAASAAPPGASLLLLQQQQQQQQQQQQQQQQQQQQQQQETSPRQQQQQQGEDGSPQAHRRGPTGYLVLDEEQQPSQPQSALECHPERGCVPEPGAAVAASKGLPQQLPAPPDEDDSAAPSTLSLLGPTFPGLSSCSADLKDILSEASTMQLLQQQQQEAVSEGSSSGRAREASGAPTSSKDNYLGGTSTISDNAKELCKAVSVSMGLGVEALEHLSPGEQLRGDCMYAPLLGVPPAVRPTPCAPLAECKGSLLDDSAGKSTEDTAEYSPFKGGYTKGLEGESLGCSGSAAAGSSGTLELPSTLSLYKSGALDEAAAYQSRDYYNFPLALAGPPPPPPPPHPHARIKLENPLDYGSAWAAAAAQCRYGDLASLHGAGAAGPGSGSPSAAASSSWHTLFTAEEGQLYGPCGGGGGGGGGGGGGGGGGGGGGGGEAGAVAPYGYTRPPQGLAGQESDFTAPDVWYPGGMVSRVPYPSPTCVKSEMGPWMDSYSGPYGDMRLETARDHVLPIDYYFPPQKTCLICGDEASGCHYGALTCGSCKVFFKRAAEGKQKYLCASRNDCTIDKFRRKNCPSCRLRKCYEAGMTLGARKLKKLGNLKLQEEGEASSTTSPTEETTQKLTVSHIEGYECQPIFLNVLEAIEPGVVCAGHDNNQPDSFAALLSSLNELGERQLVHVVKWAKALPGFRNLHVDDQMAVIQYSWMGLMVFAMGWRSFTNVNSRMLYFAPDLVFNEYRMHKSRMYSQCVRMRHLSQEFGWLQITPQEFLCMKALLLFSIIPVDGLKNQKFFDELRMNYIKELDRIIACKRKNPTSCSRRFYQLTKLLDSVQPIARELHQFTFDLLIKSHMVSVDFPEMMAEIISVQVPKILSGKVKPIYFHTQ

For the compound `CCOc1cc(OCC)c(C(=O)CCC(=O)O)cc1OCC`, the Potency entry in [1], in [2], in [3], in [4], in [5] and in [7] was “inactive” in each case. The Potency entry in assay [8], in assay [10], in [11], in assay [12], in assay [13] and in assay [14] was “inactive” each time. Further, the Potency result in assay [15] was “inactive”. Besides, the call in assay [6] and in assay [9] was inactive.

As to `CCCOc1ccc2nc(NC(=O)OC)[nH]c2c1`, the Potency entry in [1], in [2], in assay [16], in assay [3], in assay [4] and in assay [7] was “inactive” in each case. Further, the Potency result in assay [8], in assay [10], in assay [13], in [14], in [17] and in [18] was “inactive” in each case. For the same compound, the Potency entry in assay [15] is “inactive”. In addition, in assay [9], the result was inactive.

As for `NCCCN(CCO)CCO`, the Potency entry in assay [1], in assay [2], in assay [16], in [3], in assay [5] and in assay [7] was “inactive” in each case. Moreover, the Potency result in assay [8], in assay [10], in assay [13], in [14], in assay [17] and in assay [18] was “inactive” in each case. Further, the Potency result in assay [15], in [19] and in [20] was “inactive” each time. The call in assay [6] and in assay [9] was inactive.

As to `CCOc1nc2cccc(C(=O)O)c2n1Cc1ccc(-c2ccccc2-c2nn[nH]n2)cc1`, the Potency result in [1], in [2], in assay [16], in [3], in assay [4] and in [5] was “inactive” throughout. The Potency entry in assay [7], in assay [8], in assay [10], in assay [12], in assay [13] and in assay [17] was “inactive” in each case. In addition, the Potency result in assay [18], in [15], in [19] and in assay [20] was “inactive” throughout. Further, the call in assay [6] and in [9] was inactive.

Regarding `CC(C)(Oc1ccc(Cl)cc1)C(=O)OCCCOC(=O)C(C)(C)Oc1ccc(Cl)cc1`, the Potency result in assay [1], in assay [2], in assay [16], in assay [3], in assay [5] and in [7] was “inactive” throughout. Besides, the Potency result in [8], in [10], in assay [11], in assay [12], in [13] and in [14] was “inactive” each time. Moreover, the Potency entry in assay [17], in assay [18] and in assay [19] was “inactive” in each case. Also, the call in assay [6] and in assay [9] was inactive. In addition, the Potency in assay [20] was 29.8 µM (active).

As for `CC(=O)O[C@@H]1C(=O)O[C@@H]2[C@H]1OC(=O)[C@@H]2OC(C)=O`, the Potency entry in [1], in assay [2], in assay [3], in [5], in [7] and in [8] was “inactive” throughout. Also, the Potency entry in assay [10], in assay [11], in [12], in [13], in assay [14] and in [18] was “inactive” in each case. For the same compound, the Potency result in [15], in assay [19] and in [20] was “inactive” throughout. The PLD induction in [4] is 0.969% [at 7.66 µM]. Moreover, the call in [6] was inactive.

As for `CCOC(=S)SSC(=S)OCC`, the Potency entry in assay [1], in assay [2], in assay [3], in assay [4], in [5] and in assay [7] was “inactive” throughout. The Potency entry in [8], in assay [10], in [13], in assay [14], in [19] and in assay [20] was “inactive” throughout. Further, the outcome in [6] and in assay [9] was inactive.

Take `CCN(CC)CCc1nc(-c2ccccc2)no1`: the Potency result in [1], in [2], in [3], in [4], in assay [5] and in assay [7] was “inactive” throughout. Also, the Potency entry in [8], in assay [10], in [11], in [12], in assay [13] and in assay [14] was “inactive” throughout. In addition, in assay [20], the Potency result is “inactive”. Besides, the compound was called inactive in assay [6].
